Experimental findings from PubChem BioAssay (NCATS) are described below.

The target in test [1] is Rap guanine nucleotide exchange factor 3 (Homo sapiens) (UniProt O95398). The test is described as follows: Counterscreen qHTS for antagonist of cAMP-regulated guanine nucleotide exchange factor 3 (EPAC1) (AID 1645888). Further: % of control where 0% means no effect. The method in brief: (§1)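 Measured: fluorescence of BODIPY-GDP bound to Rap1B, which falls as exchange proceeds. Conditions include 50 uM competing GDP, 5 and 30 min reads, and a later cAMP challenge for antagonist detection.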

Test [2] shares this target. The test is described as follows: Counterscreen qHTS for agonist of cAMP-regulated guanine nucleotide exchange factor 3 (EPAC1) (AID 1645889). Further: % of control where 0% means no effect; nearly all actives have a fitted effect of over 40% in size. Put shortly:
as §1
(The purpose of a counterscreen is to sort out artefacts and off-target activity.)

Test [3] addresses Catechol O-methyltransferase (Homo sapiens) (UniProt P21964). The test is described as follows: Confirmatory Screen for Target Class Profiling of Small Molecule Inhibitors of Methyltransferases (AID 1745852; calls by dose curve; further: potency means the concentration at half of the fitted maximal effect; on activity change, negative = inhibition: on the % scale 0 is the no-effect control and ±100 the full control effect). The note with it: MTase-Glo luminescence, SAH detection, recombinant enzyme; measured here: COMT max response; stronger effect = lower value.
Test [4] has as its target Guanidinoacetate N-methyltransferase (Homo sapiens) (UniProt Q14353). The description is as above. The note with it: activity change, negative = inhibition: at 57.3 µM (top of the series) unless noted.
For test [5], the target named is Nicotinamide N-methyltransferase (Homo sapiens) (UniProt P40261). The description is as above. The note with it: MTase-Glo luminescence, SAH detection, recombinant enzyme; measured here: NNMT max response; stronger effect = lower value.
The target in test [6] is Phenylethanolamine N-methyltransferase (Homo sapiens) (UniProt P11086). The description is as above. The note with it: MTase-Glo luminescence, SAH detection, recombinant enzyme; measured here: PNMT max response; stronger effect = lower value.

Records with an inconclusive call do not appear. Activity calls are given as the source filed them. Unless noted, the call rests on the fitted dose curve; in most records, active means well fitted curve in the direction sought with a large enough effect; inconclusive means small, poorly fitted or top-dose-only effect, or another doubt; inactive means no such curve, though single readings can be large; an effect the other way counts as inactive or inconclusive.

Phenylethanolamine N-methyltransferase (Homo sapiens), sequence (P11086 whole entry, looked up): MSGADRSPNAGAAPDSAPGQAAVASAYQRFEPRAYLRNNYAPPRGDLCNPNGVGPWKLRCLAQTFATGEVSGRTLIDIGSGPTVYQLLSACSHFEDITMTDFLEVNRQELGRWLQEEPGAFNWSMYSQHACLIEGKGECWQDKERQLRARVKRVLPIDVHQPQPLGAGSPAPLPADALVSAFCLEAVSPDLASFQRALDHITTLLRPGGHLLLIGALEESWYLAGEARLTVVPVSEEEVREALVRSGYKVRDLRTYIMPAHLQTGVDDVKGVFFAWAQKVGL
Catechol O-methyltransferase (Homo sapiens), sequence (P21964 whole entry, looked up): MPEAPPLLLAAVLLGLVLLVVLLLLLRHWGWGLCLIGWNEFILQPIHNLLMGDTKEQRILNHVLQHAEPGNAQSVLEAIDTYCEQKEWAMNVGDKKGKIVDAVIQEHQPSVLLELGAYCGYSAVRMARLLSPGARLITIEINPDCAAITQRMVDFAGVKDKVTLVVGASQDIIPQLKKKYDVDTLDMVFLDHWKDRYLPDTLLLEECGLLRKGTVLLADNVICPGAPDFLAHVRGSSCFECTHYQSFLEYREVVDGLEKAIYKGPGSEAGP
Nicotinamide N-methyltransferase (Homo sapiens), sequence (P40261 whole entry, looked up): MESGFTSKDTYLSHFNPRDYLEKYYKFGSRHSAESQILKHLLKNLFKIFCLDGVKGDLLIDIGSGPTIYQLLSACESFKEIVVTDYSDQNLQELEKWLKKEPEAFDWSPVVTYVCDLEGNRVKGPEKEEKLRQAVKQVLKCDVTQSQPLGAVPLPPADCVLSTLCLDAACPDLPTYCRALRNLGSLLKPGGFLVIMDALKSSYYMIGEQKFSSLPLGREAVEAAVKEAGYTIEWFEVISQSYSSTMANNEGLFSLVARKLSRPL
Rap guanine nucleotide exchange factor 3 (Homo sapiens), sequence (O95398 whole entry, looked up): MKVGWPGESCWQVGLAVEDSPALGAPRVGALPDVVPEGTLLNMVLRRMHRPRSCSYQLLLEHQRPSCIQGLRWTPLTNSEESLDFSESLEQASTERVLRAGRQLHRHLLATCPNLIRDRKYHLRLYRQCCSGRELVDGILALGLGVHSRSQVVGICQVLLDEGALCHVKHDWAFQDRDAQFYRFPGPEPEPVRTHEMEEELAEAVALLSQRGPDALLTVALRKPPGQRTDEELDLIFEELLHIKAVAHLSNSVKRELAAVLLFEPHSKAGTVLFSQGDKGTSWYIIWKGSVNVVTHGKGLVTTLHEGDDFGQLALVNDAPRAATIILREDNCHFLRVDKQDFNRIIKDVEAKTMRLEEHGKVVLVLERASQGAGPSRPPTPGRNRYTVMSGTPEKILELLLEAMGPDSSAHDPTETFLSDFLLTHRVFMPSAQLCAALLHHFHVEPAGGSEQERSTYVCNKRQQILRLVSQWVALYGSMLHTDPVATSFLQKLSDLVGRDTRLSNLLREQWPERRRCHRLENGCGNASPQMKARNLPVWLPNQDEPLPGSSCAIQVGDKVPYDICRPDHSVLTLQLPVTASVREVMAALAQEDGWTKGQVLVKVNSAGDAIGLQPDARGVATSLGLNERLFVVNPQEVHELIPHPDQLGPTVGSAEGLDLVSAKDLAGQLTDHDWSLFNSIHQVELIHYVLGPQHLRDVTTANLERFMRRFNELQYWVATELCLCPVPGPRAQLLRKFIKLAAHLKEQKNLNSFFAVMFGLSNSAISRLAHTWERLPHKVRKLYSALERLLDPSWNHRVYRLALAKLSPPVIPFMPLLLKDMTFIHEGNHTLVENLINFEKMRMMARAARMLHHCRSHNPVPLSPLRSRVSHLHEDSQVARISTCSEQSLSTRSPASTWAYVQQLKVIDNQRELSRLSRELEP

As to `COc1cc(C2CC(=O)Oc3cc(C)c(Cl)c(C)c32)cc(OC)c1OC` (stereo unspecified), the activity change, negative = inhibition in test [1] was -10.7% [at 30.8 µM] (inactive). Besides, the activation in test [2] is 28.3% [at 30.8 µM] (inactive).
In the case of `Cc1ccc(CNC(=O)c2ccc3c(=O)[nH]c4c(C(=O)NC(C)C)sc(=S)n4c3c2)cc1`, the activity is -30.2% in test [3], -65.3% in test [5] and -17.2% in test [6]. Also, in test [4], the activity change, negative = inhibition is -7.1%.
For the molecule `CC(C)Cn1c(=O)c2ccccc2n2c(CCC(=O)N3CCN(c4ccccc4)CC3)nnc12`, the activity is 2.06% in test [3], -46.8% in test [5] and -1.48% in test [6]. Further, in test [4], the activity change, negative = inhibition is 0%.
For `Cc1cc(C)c(NS(=O)(=O)c2ccc3c(c2)n(C)c(=O)n3C)c(C)c1`, in that order: 0.505%, -39.4%, 0.178% and 0%.
On the same counts, the results for `O=C(CCc1nnc2n(Cc3ccc(F)cc3)c(=O)c3ccccc3n12)NCCN1CCCC1` are -4.07%, -16.1%, 2.1% and -0.511%.
On to `COc1ccc(-c2nnn3c2nc(NCCc2ccc(OC)c(OC)c2)c2ccccc23)cc1`, for which the activity in test [3] was -10.5%; in test [5] it was -12.4%; in test [6], -9.28%. Also, in test [4], the activity change, negative = inhibition was -2.81%.
Consider `CCc1ccc(NS(=O)(=O)c2ccc3c(c2)n(C)c(=O)n3C)cc1`, for which the activity in test [3] was 4.08%; in test [5] it was -40.6%; in test [6] it was -1.22%. Further, the activity change, negative = inhibition in test [4] was 0%.
On to `CCN(CC)CCCNC(=O)CCCc1nnc2n3nc(-c4ccccc4)nc3c3ccccc3n12`, for which the activity is -3.39% in test [3], -0.543% in test [5] and -1.05% in test [6]. In addition, the activity change, negative = inhibition in test [4] came out at 0%.
In the case of `COc1cc(F)ccc1-c1cc(-c2ccc(=O)[nH]c2)c2cncn2c1`, the activity in test [3] is -95.1%; in test [5], -11%; in test [6], -5.79%. Further, in test [4], the activity change, negative = inhibition was -5.99% [at 85.7 µM].
For `CN(CCCNC(=O)CCCc1nnc2n3nc(-c4ccccc4)nc3c3ccccc3n12)Cc1ccccc1`, in that order: 2.29%, -6.15%, 3.41% and 0%.
Consider `CCCS(=O)(=O)N1CCCC(Cn2c(C)nc3cccnc32)C1` (stereo unspecified), for which the activity amounted to 1.15% in test [3], 7.76% in test [5] and 4.99% in test [6]. In addition, the activity change, negative = inhibition in test [4] is 2.96%.
In the case of `CCc1cccc(NC(=O)Cn2c(=O)oc3cc(S(=O)(=O)N4CCCCC4)ccc32)c1`, the activity is 1.79% in test [3], -2.82% in test [5] and -33.8% in test [6]. For the same molecule, the activity change, negative = inhibition in test [4] was 0%.
For `COCCn1ccc2c(C3=CCOCC3)nc(-c3cccc4[nH]ccc34)cc21`, the activity in test [3] is -2.42%; in test [5], -12.7%; in test [6], -36.9%. Moreover, the activity change, negative = inhibition in test [4] is -9.46% [at 85.7 µM].
`COc1ccccc1CC(=O)N1CCCc2ncc(C(=O)Nc3cccc(Cl)c3)cc21`: the activity is 2.46% in test [3], 9.05% in test [5] and 3.39% in test [6]. Moreover, the activity change, negative = inhibition in test [4] is 2.54% [at 85.7 µM].
In the case of `COc1ccc(CCN2C(=O)c3cc4oc(C)cc4n3CC2(C)C(=O)NC2CCCCC2)cc1OC` (stereo unspecified), the activity in test [3] is -7.54%; in test [5], -78.3%; in test [6], -5.67%. For the same molecule, in test [4], the activity change, negative = inhibition is -4.8%.
Turning to `C[C@H]1CN(C(=O)Nc2ccc(F)cc2F)C[C@@H]1c1nc(-c2ccccc2)no1`, the activity was 6.81% in test [3], -92.4% in test [5] and 9.33% in test [6]. Also, the Potency in test [4] is 769 nM (active).
As to `Cc1cccc(N2CCN(C(=O)c3ccc4c(=O)[nH]c5c(C(=O)NC(C)C)sc(=S)n5c4c3)CC2)c1C`, the values for the activity in test [3], in test [5] and in test [6] were -37.2%, -76.7% and -28.7%, respectively. Besides, in test [4], the activity change, negative = inhibition amounted to 0.0257%.
